Unmarked numbers belong to inactive results. Inconclusive results are not listed. Calls of active or inactive are those of the source. Unless noted, calls come from the whole dose curve; as a rule, active = well fitted curve in the direction sought with a large enough effect; inconclusive = small, poorly fitted or top-dose-only effect, or another doubt; inactive = no such curve, though single readings can be large; an effect the other way counts as inactive or inconclusive.
How the values were obtained:
[1] = target: Lysosomal acid glucosylceramidase (Homo sapiens) (UniProt P04062); assay: Glucocerebrosidase-p2 (AID 348; in the data active = potency below about 10 µM; note: potency is the fitted concentration of half-maximal effect); settings: purified GBA, blue fluorogenic substrate, 40 min
Chain of Lysosomal acid glucosylceramidase (Homo sapiens) (P04062 whole entry, looked up): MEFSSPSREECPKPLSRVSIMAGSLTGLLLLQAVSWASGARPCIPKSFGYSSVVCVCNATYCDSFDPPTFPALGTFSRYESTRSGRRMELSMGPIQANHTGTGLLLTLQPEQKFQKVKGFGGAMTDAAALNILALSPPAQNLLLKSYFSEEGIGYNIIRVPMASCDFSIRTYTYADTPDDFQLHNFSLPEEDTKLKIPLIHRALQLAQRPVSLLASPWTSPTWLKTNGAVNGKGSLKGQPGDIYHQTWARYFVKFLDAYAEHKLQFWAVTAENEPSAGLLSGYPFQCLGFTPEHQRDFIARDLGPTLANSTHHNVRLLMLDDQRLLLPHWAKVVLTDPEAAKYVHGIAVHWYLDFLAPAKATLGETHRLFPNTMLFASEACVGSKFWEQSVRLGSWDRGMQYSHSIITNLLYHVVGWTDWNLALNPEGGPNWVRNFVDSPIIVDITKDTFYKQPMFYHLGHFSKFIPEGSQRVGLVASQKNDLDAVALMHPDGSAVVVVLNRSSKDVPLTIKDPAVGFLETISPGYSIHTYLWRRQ
Method in brief: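 Compounds titrated from 0.6 nM upwards against 0.2 nM enzyme in pH 5.9 citric acid/KH2PO4, taurocholate, tween-20; blue fluorogenic substrate 80 uM, 40 min room temperature, stopped and read Ex 365/Em 440 for AC50.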

[2] = AP1 Signaling Pathway (AID 357; active = well fitted curve in either direction with a large enough effect, not every such curve was filed as active;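 note: ME-180 reporter cells stimulated with EGF at its EC50 level; % is set by controls: 0 for no effect and ±100 for the full control effect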); settings: ME-180 AP-1-bla reporter, EGF-induced, beta-lactamase ratio, 5 h; at 7.69 µM (top of the series) unless noted
Method in brief: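 AP-1-bla ME-180 cells, Opti-MEM + 0.5% dialyzed FBS, plated overnight 37 °C. Cpd titration + EC50 EGF, 5 h 37 °C. CCF4 2.5 h RT; ex 405, em 460/530 ratio → %activity, AC50.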

[3] = target: Cytochrome P450 1A2 (Homo sapiens) (UniProt P05177); assay: p450-cyp1a2 (AID 410; calls by dose curve; note: potency is the fitted concentration of half-maximal effect;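 for activity change, negative = inhibition: -100% = full effect of reference inhibitor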); settings: recombinant CYP1A2, luciferin-ME demethylation, luminescence; series mostly up to 57 µM
Chain of Cytochrome P450 1A2 (Homo sapiens) (P05177 whole entry, looked up): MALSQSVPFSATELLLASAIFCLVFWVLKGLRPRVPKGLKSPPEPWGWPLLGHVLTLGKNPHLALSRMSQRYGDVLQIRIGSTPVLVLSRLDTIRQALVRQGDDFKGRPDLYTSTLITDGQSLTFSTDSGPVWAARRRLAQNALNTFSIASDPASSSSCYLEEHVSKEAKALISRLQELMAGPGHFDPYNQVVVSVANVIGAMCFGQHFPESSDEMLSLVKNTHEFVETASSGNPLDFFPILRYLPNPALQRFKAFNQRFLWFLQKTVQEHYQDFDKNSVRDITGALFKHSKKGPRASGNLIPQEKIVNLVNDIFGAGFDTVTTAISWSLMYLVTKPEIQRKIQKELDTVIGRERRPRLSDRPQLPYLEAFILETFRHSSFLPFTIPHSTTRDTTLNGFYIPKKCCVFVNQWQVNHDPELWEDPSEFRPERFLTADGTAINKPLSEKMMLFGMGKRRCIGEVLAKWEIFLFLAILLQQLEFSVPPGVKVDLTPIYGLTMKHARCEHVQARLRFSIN
Method in brief: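 20nM CYP1A2 with 100uM Luciferin-ME (at Km) in 100mM KPO4; compound preincubated 10 min, NADPH regeneration added, 60 min at room temperature. Luciferin quantified by luminescence after detection reagent; normalized to 57 uM furafylline.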

[4] = NFAT Signaling Pathway (AID 444; active = well fitted curve in either direction with a large enough effect, not every such curve was filed as active;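 note: carbachol stimulus at about its EC50 of 1 µM final; % is set by controls: 0 for no effect and ±100 for the full control effect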); settings: Jurkat NFAT-bla M1, carbachol, beta-lactamase ratio, 5 h; at 7.69 µM (top of the series) unless noted
Method in brief: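 Read-out: CCF4 FRET ratio (460 nm/530 nm) after 1 h RT dye loading, used for %activity and AC50 from titration series. Cells: Jurkat NFAT-β-lactamase/M1 line, treated with compound plus 1 uM carbachol for 5 h, 37 °C.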

[5] = Stat Signaling Pathway (AID 446; active = well fitted curve in either direction with a large enough effect, not every such curve was filed as active;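 note: ME-180 cervical cancer cells given 40 pM IL-6 alongside compound; SIE-controlled beta-lactamase reporter measured as 460/530 nm FRET emission ratio; % is set by controls: 0 for no effect and ±100 for the full control effect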); settings: ME-180 SIE beta-lactamase reporter, IL-6 stimulated, 5 h; at 7.69 µM (top of the series) unless noted
Method in brief: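 ME-180 SIE-bla cells; overnight plating; cpd + IL-6 40 pM, 5 h, 37 C; LiveBLAzer 2.5 h RT; 460/530 nm emission ratio. Normalized to 300 pM IL-6 and 125 nM JAK inhibitor controls.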

[6] = target: Glucocorticoid receptor (Homo sapiens) (UniProt P04150); assay: GR-GFP Redistribution (AID 450;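 active = compounds whose dose series gives a full or clear partial fitted curve of increased nuclear translocation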; note: potency is the fitted concentration of half-maximal effect); settings: U2OS GR-GFP nuclear translocation, laser cytometry, 2 h
Chain of Glucocorticoid receptor (Homo sapiens) (P04150 whole entry, looked up, the tested form may be a part): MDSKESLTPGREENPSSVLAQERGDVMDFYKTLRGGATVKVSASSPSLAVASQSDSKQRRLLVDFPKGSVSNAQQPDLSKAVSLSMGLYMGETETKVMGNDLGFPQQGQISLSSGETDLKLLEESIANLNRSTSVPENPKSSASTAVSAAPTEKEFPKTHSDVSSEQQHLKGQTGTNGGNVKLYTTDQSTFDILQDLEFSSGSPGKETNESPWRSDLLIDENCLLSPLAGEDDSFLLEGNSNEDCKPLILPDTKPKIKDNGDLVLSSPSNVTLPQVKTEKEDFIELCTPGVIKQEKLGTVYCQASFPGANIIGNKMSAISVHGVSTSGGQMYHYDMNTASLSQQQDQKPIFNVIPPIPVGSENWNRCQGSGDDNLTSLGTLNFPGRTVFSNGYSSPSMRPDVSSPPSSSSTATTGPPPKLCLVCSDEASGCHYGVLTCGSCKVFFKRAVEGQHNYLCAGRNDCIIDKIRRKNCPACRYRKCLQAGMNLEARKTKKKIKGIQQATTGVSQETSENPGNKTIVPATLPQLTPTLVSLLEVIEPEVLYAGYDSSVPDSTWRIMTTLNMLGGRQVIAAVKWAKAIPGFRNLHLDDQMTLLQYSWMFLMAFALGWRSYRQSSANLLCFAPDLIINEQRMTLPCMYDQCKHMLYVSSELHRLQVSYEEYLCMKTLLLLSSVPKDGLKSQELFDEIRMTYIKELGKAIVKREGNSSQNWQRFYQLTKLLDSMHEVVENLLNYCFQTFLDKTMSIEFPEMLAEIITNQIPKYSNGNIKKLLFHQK

[7] = target: Glucocorticoid receptor (Homo sapiens) (UniProt P04150); assay: GR-EFC Redistribution (AID 451; calls by dose curve; note: potency is the fitted concentration of half-maximal effect); settings: CHO-K1 GR-EFC translocation, beta-gal luminescence, 2 h
Method in brief: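 Translocation of GR-ED fusion to nuclear EA restores b-gal, read by luminescence after 1 h room-temperature detection. Engineered CHO-K1 biosensor cells, 1,000/well, exposed 2 h at 37 C to titrations up to 46 uM final.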

[8] = target: Mitogen-activated protein kinase 10 (Mus musculus) (UniProt Q61831); assay: JNK3 AlphaScreen Assay (AID 530; active = well fitted curve in either direction with a large enough effect, not every such curve was filed as active;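 note: kinase came from lysate of stimulated human HepG2 cells; signal reports phosphorylation of biotinylated GST-cJun 1-79 at Ser73 with 10 µM ATP; % is set by controls: 0 for no effect and ±100 for the full control effect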); settings: JNK3 lysate, c-Jun phosphorylation; series mostly up to 57.1 µM
Method in brief: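 Compound titrations were preincubated 15 minutes at room temperature with substrate, antibody and pre-activated JNK3-containing HepG2 lysate. Reactions were started with 10 uM ATP and stopped with EDTA-containing bead buffer for AlphaScreen detection.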

[9] = target: 3',5'-cyclic-AMP phosphodiesterase 4B (Homo sapiens) (UniProt Q07343); assay: qHTS Assay for Inhibitors of PDE-IV (AID 607; active = well fitted activation curve with a large enough effect in the main read-out, with a control signal flat, not every such curve was filed as active; note: % of control where 0% means no effect); settings: HEK293 ACTOne CNG channel cells, membrane potential fluorescence; series mostly up to 22.9 µM
Chain of 3',5'-cyclic-AMP phosphodiesterase 4B (Homo sapiens) (Q07343 whole entry, looked up): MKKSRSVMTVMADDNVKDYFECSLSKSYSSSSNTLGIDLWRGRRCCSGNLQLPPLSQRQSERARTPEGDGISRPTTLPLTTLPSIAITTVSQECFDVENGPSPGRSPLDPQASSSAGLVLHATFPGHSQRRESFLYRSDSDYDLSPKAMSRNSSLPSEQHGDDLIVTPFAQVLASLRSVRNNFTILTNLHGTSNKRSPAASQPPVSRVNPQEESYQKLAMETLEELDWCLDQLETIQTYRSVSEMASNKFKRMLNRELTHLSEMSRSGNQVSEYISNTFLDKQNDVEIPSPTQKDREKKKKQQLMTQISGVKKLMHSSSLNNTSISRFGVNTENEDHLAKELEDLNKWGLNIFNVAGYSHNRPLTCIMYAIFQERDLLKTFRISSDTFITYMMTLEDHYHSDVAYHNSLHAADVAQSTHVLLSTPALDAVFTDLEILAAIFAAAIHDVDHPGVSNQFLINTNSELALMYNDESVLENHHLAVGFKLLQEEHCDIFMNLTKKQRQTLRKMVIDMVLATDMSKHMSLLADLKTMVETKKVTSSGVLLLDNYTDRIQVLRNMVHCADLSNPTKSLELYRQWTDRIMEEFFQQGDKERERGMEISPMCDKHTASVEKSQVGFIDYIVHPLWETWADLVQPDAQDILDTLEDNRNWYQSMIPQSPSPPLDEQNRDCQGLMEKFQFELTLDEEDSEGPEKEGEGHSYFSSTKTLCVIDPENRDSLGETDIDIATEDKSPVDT
Method in brief: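 ACTOne HEK293 cells carry a modified cAMP-gated CNG channel and express endogenous PDE4; plated 1000 cells/well, compounds up to 22.9 uM final. Membrane-potential dye fluorescence (ex 535/em 590) was read; parental cells received 10 uM forskolin + 100 uM RO 20-1724.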

[10] = target: Cytochrome P450 3A4 (Homo sapiens) (UniProt P08684); assay: qHTS Assay for Inhibitors and Substrates of Cytochrome P450 3A4 (AID 884); settings: recombinant CYP3A4, Luciferin-PPXE luminescence; series mostly up to 57.1 µM; note: nearly all actives have a fitted effect of over 50% in size; note: potency is the fitted concentration of half-maximal effect
Chain of Cytochrome P450 3A4 (Homo sapiens) (P08684 whole entry, looked up): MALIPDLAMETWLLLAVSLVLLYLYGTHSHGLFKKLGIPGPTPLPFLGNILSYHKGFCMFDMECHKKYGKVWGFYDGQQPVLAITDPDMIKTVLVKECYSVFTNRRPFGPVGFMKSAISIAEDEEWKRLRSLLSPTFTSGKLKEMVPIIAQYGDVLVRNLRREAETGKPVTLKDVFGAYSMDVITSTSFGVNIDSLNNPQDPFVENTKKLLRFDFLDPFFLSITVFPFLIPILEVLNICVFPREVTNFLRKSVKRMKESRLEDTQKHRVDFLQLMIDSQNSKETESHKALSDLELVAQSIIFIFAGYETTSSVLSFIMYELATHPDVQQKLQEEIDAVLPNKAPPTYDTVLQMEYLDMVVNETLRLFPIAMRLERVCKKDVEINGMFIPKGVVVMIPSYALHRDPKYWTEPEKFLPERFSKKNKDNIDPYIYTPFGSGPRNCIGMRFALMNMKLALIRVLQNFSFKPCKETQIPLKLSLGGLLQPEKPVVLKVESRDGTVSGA
Method in brief: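 20 nM human CYP3A4 with 25 uM Luciferin-PPXE (at KM) in 200 mM KPO4, preincubated 10 min with compound; NADPH regeneration started a 60 min RT reaction. Luciferin detected by luminescence, normalized to 57 uM ketoconazole as full inhibition.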

[11] = target: Cytochrome P450 3A4 (Homo sapiens) (UniProt P08684); assay: qHTS Assay for Activators of Cytochrome P450 3A4 (AID 885); settings: recombinant CYP3A4, Luciferin-PPXE luminescence, 60 min; series mostly up to 57.1 µM; note: nearly all actives have a fitted effect of over 65% in size
Method in brief: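 20nM CYP3A4 + 25uM Luciferin-PPXE (=KM), 200mM KPO4; cpd 10 min RT; NADPH regen, 60 min RT; stop w/ detection buffer, 20 min; luminescence. Normalized to 57 uM ketoconazole.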

[12] = target: Dual specificity protein kinase CLK4 (Homo sapiens) (UniProt Q9HAZ1); assay: qHTS Assay for Inhibitors of CDC-like Kinase 4 (ADP-FP Assay) (AID 1795); settings: Transcreener ADP fluorescence polarization; series mostly up to 50 µM; note: nearly all actives have a fitted effect of over 60% in size; note: potency is the fitted concentration of half-maximal effect
Chain of Dual specificity protein kinase CLK4 (Homo sapiens) (Q9HAZ1 whole entry, looked up): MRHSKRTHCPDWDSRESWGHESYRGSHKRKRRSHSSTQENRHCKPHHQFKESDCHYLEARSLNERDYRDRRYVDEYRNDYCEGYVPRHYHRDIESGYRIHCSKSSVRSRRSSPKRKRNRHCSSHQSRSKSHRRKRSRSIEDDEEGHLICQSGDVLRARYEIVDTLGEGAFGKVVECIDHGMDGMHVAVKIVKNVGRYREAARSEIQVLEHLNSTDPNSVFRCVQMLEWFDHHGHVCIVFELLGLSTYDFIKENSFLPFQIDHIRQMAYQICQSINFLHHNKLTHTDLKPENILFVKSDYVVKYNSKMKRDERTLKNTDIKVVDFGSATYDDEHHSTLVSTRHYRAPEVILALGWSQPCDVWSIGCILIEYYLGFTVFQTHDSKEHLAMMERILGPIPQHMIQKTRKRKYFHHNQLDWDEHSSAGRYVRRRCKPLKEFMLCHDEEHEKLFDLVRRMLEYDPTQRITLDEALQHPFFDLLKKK
Method in brief: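 Inhibition of ADP formation by 6.25 nM Clk4 is measured using 1 uM ATP and 100 uM RS repeat peptide over one hour. Produced ADP displaces a fluorescent tracer from antibody, lowering polarization.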

[13] = target: Ubiquitin carboxyl-terminal hydrolase 1 (Homo sapiens) (UniProt O94782); assay: Inhibitors of USP1/UAF1: Pilot qHTS (AID 504865); settings: purified USP1/UAF1, Ub-rhodamine cleavage fluorescence; series mostly up to 54.9 µM; note: nearly all actives have a fitted effect of over 35% in size; note: potency is the fitted concentration of half-maximal effect
Chain of Ubiquitin carboxyl-terminal hydrolase 1 (Homo sapiens) (O94782 whole entry, looked up): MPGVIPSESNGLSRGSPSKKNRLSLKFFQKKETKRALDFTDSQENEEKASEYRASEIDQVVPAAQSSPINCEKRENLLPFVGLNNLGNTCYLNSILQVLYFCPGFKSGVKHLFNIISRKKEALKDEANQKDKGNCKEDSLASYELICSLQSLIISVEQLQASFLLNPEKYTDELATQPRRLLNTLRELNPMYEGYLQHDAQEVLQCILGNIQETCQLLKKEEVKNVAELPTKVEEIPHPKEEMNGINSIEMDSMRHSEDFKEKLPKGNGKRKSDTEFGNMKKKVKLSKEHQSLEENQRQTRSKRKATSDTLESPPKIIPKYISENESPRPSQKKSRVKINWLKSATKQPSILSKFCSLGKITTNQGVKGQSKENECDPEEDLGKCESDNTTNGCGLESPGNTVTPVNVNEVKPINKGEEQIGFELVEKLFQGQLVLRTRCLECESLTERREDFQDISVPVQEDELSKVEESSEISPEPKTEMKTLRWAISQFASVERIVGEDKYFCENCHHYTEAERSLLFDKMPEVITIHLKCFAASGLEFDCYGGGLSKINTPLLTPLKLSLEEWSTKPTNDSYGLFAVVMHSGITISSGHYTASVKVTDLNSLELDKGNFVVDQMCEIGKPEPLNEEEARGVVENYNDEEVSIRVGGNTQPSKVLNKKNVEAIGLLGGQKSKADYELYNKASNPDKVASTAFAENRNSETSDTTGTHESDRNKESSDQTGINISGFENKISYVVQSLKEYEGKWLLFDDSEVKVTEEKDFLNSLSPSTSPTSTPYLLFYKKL
Method in brief: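 Kinetic fluorescence assay: 1nM USP1/UAF1, 15 min compound preincubation, then 150nM Ub-Rho; 480/540 nm.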

[14] = Primary qHTS for small molecule stabilizers of the endoplasmic reticulum resident proteome: Secreted ER Calcium Modulated Protein (SERCaMP) assay (AID 1508630); settings: SH-SY5Y GLuc-SERCaMP (Gaussia luciferase released on ER calcium loss) secretion, thapsigargin, luminescence; series mostly up to 38.4 µM; note: % is set by controls: 0 for no effect and ±100 for the full control effect
Method in brief: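 GLuc-SERCaMP-expressing SH-SY5Y cells, pretreated 16 h with compound, are challenged with thapsigargin to empty ER calcium stores; after 4 h, coelenterazine is added directly to the medium and luminescence is imaged.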

[15] = target: Cytochrome P450 2C19 (Homo sapiens) (UniProt P33261); assay: qHTS Assay for Inhibitors and Substrates of Cytochrome P450 2C19 (AID 899); settings: recombinant CYP2C19, luciferin-H EGE luminescence; series mostly up to 57.1 µM; note: potency is the fitted concentration of half-maximal effect; nearly all actives have a fitted effect of over 60% in size
Chain of Cytochrome P450 2C19 (Homo sapiens) (P33261 whole entry, looked up): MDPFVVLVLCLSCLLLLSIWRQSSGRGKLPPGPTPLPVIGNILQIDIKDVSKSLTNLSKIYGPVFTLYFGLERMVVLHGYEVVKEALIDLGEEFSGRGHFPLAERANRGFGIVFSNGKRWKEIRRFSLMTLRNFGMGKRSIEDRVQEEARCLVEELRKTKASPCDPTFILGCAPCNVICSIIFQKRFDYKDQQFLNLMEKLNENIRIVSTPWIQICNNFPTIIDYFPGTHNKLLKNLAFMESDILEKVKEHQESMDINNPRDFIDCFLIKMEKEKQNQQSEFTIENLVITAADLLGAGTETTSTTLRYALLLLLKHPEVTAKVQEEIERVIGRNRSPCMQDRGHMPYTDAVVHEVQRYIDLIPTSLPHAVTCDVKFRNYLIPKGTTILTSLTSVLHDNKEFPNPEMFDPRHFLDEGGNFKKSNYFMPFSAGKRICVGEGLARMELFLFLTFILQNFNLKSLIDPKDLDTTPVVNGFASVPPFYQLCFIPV
Method in brief: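 Luminescence readout of luciferin formed from 10uM Luciferin-H EGE (KM level) by 5 nM CYP2C19 in 50mM KPO4. 60 min NADPH-driven reaction at 37C after 10 min compound preincubation; data scaled to 57uM ketoconazole inhibition.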

[16] = target: Dual specificity protein kinase CLK4 (Homo sapiens) (UniProt Q9HAZ1); assay: qHTS Assay for Inhibitors of CDC-like Kinase 4 (ADP-Glo Assay) (AID 1771); settings: recombinant CLK4, ADP-Glo luminescence; series mostly up to 80 µM; note: nearly all actives have a fitted effect of over 70% in size; note: potency is the fitted concentration of half-maximal effect
Method in brief: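 25 nM Clk4 with 100 uM RS repeat peptide and 1 uM ATP (final) in buffer with 2 mM MgCl2, 0.5 mM EGTA, 2.5 mM DTT, 0.01% Triton X-100; 1 h at room temperature; ADP-Glo luminescence for ADP formed.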

[17] = target: Cytochrome P450 2C9 (Homo sapiens) (UniProt P11712); assay: qHTS Assay for Inhibitors and Substrates of Cytochrome P450 2C9 (AID 883); settings: recombinant CYP2C9, luciferin-H luminescence, 60 min; series mostly up to 57.1 µM; note: % is set by controls: 0 for no effect and ±100 for the full control effect; nearly all actives have a fitted effect of over 60% in size
Method in brief: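 Luminescent read-out of deoxyluciferin hydroxylation, normalized to 57uM sulphaphenazole (AC100). Reaction: 10nM enzyme, 100uM Luciferin-H (equal to KM), 25mM KPO4, 10 min compound preincubation, then 60 min with NADPH regeneration, both at 37C.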

[18] = qHTS Assay for Identification of Small Molecule Agonists for Hypoxia Response Element Signaling Pathway (AID 914; active = well fitted activation curve with a large enough effect in the signal ratio, with a control signal flat, not every such curve was filed as active; the % refers to the signal ratio; note: potency is the fitted concentration of half-maximal effect); settings: ME-180 (cervical carcinoma) HRE-bla reporter, beta-lactamase ratio, CoCl2, 17 h; activation: stronger effect = higher value
Method in brief: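 Read-out: CCF4 FRET ratio of 460nm to 530nm emission (excitation 405nm) after 2.5 hours at room temperature, taken from HRE-bla ME-180 cells that had been exposed to compound and EC50 CoCl2 for 17 hours.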

Row | SMILES | Potency [1] [µM] | activity change, negative = inhibition [2] [%] | Potency [3] | activity change, negative = inhibition [4] | activity, negative = inhibition [5] [%] | Potency [6] [µM] | Potency [7] [µM] | Potency [8] | Potency [9] | Potency [10] | Potency [11] | Potency [12] | Potency [13] | outcome [14] | Potency [15] | Potency [16] | activity change, negative = inhibition [17] | Potency [18]
1 | COc1cccc(-c2cncnc2NCc2cnc(C)cn2)c1 | > 11.4 | -11.3 | 12.6 µM (active) | 8.15% | 7.19 | > 46 | > 46 | inactive | inactive | 1.58 µM (active) | inactive | inactive | inactive | inactive |  |  |  | 
2 | Cn1cc(-c2nc3cnc(N4CCNCC4)nc3n(Cc3ccc(F)cc3)c2=O)c2ccccc21 | > 11.4 |  | 20 µM (active) | 68.4% [activator] (active) |  | > 9.22 | > 46 |  | inactive |  | inactive | inactive |  | inactive | 7.94 µM (active) | inactive |  | 
3 | CN(Cc1ccco1)c1ncncc1-c1ccccc1C(F)(F)F |  | 13.8 | 12.6 µM (active) |  | -2.15 | > 46 | > 46 | inactive | inactive | 1.26 µM (active) | inactive | inactive |  | inactive | 3.98 µM (active) | inactive |  | 
4 | CS(=O)(=O)Nc1cccc(-c2cncnc2-n2ccnc2)c1 | > 11.4 | 7.32 | 15.8 µM (active) | 14.5% | 14.6 | > 46 | > 46 | inactive | inactive | 7.94 µM (active) | inactive | inactive | inactive | inactive |  |  |  | 
5 | Cc1cccc(CNc2ccnc(-c3cccc(C#N)c3)n2)c1 | > 11.4 |  | 0.398 µM (active) |  |  | > 46 | > 46 |  | inactive |  | inactive | 11.2 µM (active) | inactive | inactive | 2.51 µM (active) | 7.94 µM (active) |  | 
6 | Cc1cnc(CNc2cc(-c3ccccc3Cl)ncn2)cn1 | > 11.4 | 2.27 | 15.8 µM (active) | 3.5% | 2.17 | > 46 | > 46 | inactive | inactive | inactive |  |  | inactive | inactive |  | 20 µM (active) |  | 
7 | CNc1cc(-c2ccccc2C)ncn1 | > 11.4 | 2.36 | 10 µM (active) | 2.04% | 13.3 | > 46 | > 46 | inactive | inactive |  |  | inactive | inactive | inactive |  |  |  | 
8 | Cc1noc(C)c1-c1nccc(NCc2ccccc2)n1 | > 2.29 | 0.193 | 0.794 µM (active) | -7.38% | -0.39 | > 46 | > 46 | inactive | inactive | 5.01 µM (active) | inactive | inactive | 25.1 µM (active) | inactive |  |  |  | 
9 | Cc1cnc(CNc2cc(-c3ccc(C(=O)N(C)C)cc3)ncn2)cn1 | > 11.4 | 19.2 | inactive |  | 6.75 | > 46 | > 46 | inactive | inactive |  |  |  | inactive | inactive |  | 14.1 µM (active) |  | 
10 | Cc1noc(C)c1-c1nccc(NCc2cccs2)n1 | > 11.4 | 3.65 | 0.501 µM (active) | -16.6% | 2.65 | > 46 | > 46 | inactive |  |  | inactive |  |  | inactive |  | 35.5 µM (active) |  | 
11 | CNc1nc(-c2cccc(C#N)c2)nc2ccccc12 | > 11.4 | -15.2 | 0.0794 µM (active) | 2.31% | 6.92 | > 46 | > 46 | inactive | inactive |  | inactive |  | inactive | inactive | 7.94 µM (active) | 11.2 µM (active) |  | 
12 | CN(C)C(=O)c1ccc(-c2cncnc2Nc2ccc(F)cc2)cc1 |  | -12.8 |  | 5.12% | 9.71 | > 46 | > 46 | inactive |  |  |  | inactive | inactive | inactive |  | 25.1 µM (active) |  | 
13 | CN(Cc1ccco1)c1cc(-c2cccc(C#N)c2)ncn1 | > 11.4 | -7.22 | 0.794 µM (active) | 11.4% | 8.43 | > 46 | > 46 | inactive | inactive |  |  |  | inactive | inactive |  | 28.2 µM (active) | 12.3% [at 2.29 µM] | 
14 | COc1ncc2nc(-c3cn(C)c4ccccc34)c(=O)n(CCc3ccccc3)c2n1 | > 11.4 | 24.3 |  | -1.31% |  | > 9.22 | > 46 |  |  |  |  | inactive | inactive | inactive |  | inactive |  | 1 µM (active)

— PubChem BioAssay (NCATS)
